The list is not random: actives were taken first. Their share in the collection is about 21%.
Shiga inhibitor – inhibitors of Shiga toxin in Vero cells; inhibition, % at 38.7 µM; Vero cells, Shiga toxin protein synthesis inhibition reporter; AID 2315; 9.2% of 290,000 active; in the data active means inhibition mostly above about 28%, no sharp cut-off; inactive means mostly below about 43%; further: 0% is about no effect
NS1 inh – influenza NS1 inhibition; 0.4% of 270,000 active; AID 2326; Potency, µM (highest dose often 46.1 µM), without a hit: top-dose activity, positive = more growth; calls by dose curve; further: potency means the concentration at half of the fitted maximal effect; actives are rising curves; nearly all actives have a fitted effect of over 50% in size
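OD600 was taken as the measure of yeast growth restored by compound in an NS1-expressing S. cerevisiae strain. Cells had been washed out of glucose medium and diluted 1:100 into galactose -URA medium, pH 6.0.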
Sm TGR block – inhibitors of Schistosoma mansoni thioredoxin glutathione reductase; Q962Y6; purified TGR, DTNB reduction, TNB absorbance 405 nm; Potency, µM (doses to about 114 µM), for inactives: at the highest dose activity change, negative = inhibition, actives largely listed as inhibitors; 3% of 360,000 active; AID 485364; further: potency means the concentration at half of the fitted maximal effect; on the % scale 0 is the no-effect control and ±100 the full control effect; nearly all actives have a fitted effect of over 60% in size
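First, TGR (20 nM dispensed) and NADPH were mixed with compound. Second, a 15 min room-temperature incubation followed. Third, further NADPH and then DTNB were added to start the reaction. Finally, TNB absorbance was monitored kinetically.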
Cycloheximide cs – counter-screen for Shiga toxin inhibitors: cycloheximide protein synthesis inhibition. cell reporter, cycloheximide protein synthesis inhibition counterscreen. max response, %. 12% of 300,000 active; in the data active means max response mostly above about 13%, no sharp cut-off; inactive means mostly below about 14%; further: read at 38.3 µM for the half of the compounds with a filed dose; 0% is about no effect
Pf growth 96h – inhibits malaria parasite growth, 96 h; Potency, µM (doses to about 28.7 µM), without a hit: at the top dose activity change, negative = inhibition, hits mostly inhibitors; P. falciparum luciferase reporter growth, 96 h; AID 504834; 6.9% of 320,000 active; further: potency means the concentration at half of the fitted maximal effect; on the % scale 0 is the no-effect control and ±100 the full control effect
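Delayed-death screen, second-generation endpoint: infected erythrocytes, 2% hematocrit, 0.05% parasitemia final; 96 hours at 37 C, 5% CO2; luciferase detection reagent; luminescence decrease equals reduced growth.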
Pf growth 48h – P. falciparum growth inhibition at 48 hours (one generation). P. falciparum luciferase growth in erythrocytes, 48 h. Potency, µM (titrated, usually from 28.7 µM), for inactives: top-dose activity change, negative = inhibition, hits mostly inhibitors. 5.9% of 310,000 active. AID 504832; further: potency means the concentration at half of the fitted maximal effect; on the % scale 0 is the no-effect control and ±100 the full control effect
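Erythrocytes infected with P. falciparum carrying an integrated firefly luciferase reporter (2% hematocrit, 0.1% parasitemia final) were exposed to compounds in RPMI 1640 with 0.5% Albumax at 37 C, 5% CO2. Growth inhibition was scored as reduced luminescence.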
An asterisk follows results filed as active. Unless noted, the call rests on the fitted dose curve; in most records, active means well fitted curve in the direction sought with a large enough effect; inconclusive means small, poorly fitted or top-dose-only effect, or another doubt; inactive means no such curve, though single readings can be large; an effect the other way counts as inactive or inconclusive.

`CN(CCOc1ccccc1)CC(=O)Nc1ccc(Cl)cc1[N+](=O)[O-]` gave Shiga inhibitor 18, Sm TGR block -4%, Cycloheximide cs -2, Pf growth 96h 19% and Pf growth 48h 4%.
COc1ccc(Cn2cccc(NC(=O)Nc3cccc(OC)c3)c2=O)cc1 was read as Shiga inhibitor 7, NS1 inh -13%, Sm TGR block -24%, Cycloheximide cs -1, Pf growth 96h inconclusive and Pf growth 48h 61%.
Screening COc1ccc(-n2nc3c(N4CCC(C(=O)NCc5cccc(F)c5)CC4)nnc(C)c3c2C)cc1 returned Sm TGR block -14%.
Screening OC(COCC(F)(F)C(F)(F)C(F)(F)C(F)F)Cn1c2ccccc2c2ccccc21 (stereo not given) returned Shiga inhibitor 9, NS1 inh -78%, Sm TGR block -7%, Cycloheximide cs -2, Pf growth 96h -19% and Pf growth 48h 12µM*.
`CC(=O)C1=C(O)CC(c2ccccc2)CC1=NCCc1c(C)[nH]c2ccccc12` (stereo not given) gave Shiga inhibitor -19, NS1 inh -8%, Sm TGR block 0%, Cycloheximide cs -6, Pf growth 96h -27% and Pf growth 48h 7.4µM*.
`COc1ccc(Cl)cc1C(=O)Nc1ccc2c(c1)OCCO2` gave Shiga inhibitor 36*, NS1 inh -26%, Sm TGR block 1%, Cycloheximide cs 30*, Pf growth 96h inconclusive and Pf growth 48h 201%.
COC(=O)C1=C(C)NC(=S)NC1c1ccc(-c2ccccc2C(=O)OC)o1 (stereo not given) was read as Shiga inhibitor 5, Sm TGR block inconclusive, Cycloheximide cs 5, Pf growth 96h inconclusive and Pf growth 48h inconclusive.
`N#CCSc1nc2scc(-c3cccs3)c2c(=O)n1CCc1ccccc1` gave Shiga inhibitor -15, NS1 inh 15%, Sm TGR block -24%, Cycloheximide cs -6, Pf growth 96h inconclusive and Pf growth 48h 3%.
COc1ccccc1N1CCN(C(=O)c2cc3c(s2)CCC3)CC1 was read as Shiga inhibitor 7, NS1 inh -3%, Sm TGR block -5%, Cycloheximide cs 5 and Pf growth 96h 13µM*.
Screening O=C(Nc1nc2ccccc2n1CCN1CCCCC1)c1ccc(Cl)cc1 returned Shiga inhibitor 36, NS1 inh 4%, Sm TGR block -8%, Cycloheximide cs 10 and Pf growth 96h 49%.
Screening NC(=S)c1cn(C2OC(CO)C(O)C2O)c2ncnc(N)c12 (stereo not given) returned Shiga inhibitor -5, NS1 inh 1%, Sm TGR block 0%, Cycloheximide cs -2, Pf growth 96h 4.1µM* and Pf growth 48h 1.3µM*.
For CCN(CC)c1ccc(/C=C2\C(=O)NC(=S)N(C)C2=O)o1 the results were Shiga inhibitor 110*, NS1 inh 2%, Sm TGR block -34%, Cycloheximide cs 45*, Pf growth 96h 76% and Pf growth 48h 116%.
COc1ccc(OC)c(C2C3=C(N=C4SCC(=O)N42)c2ccccc2CC3)c1 (stereo not given) was read as Shiga inhibitor -1, NS1 inh inconclusive, Sm TGR block inconclusive, Cycloheximide cs 1, Pf growth 96h inconclusive and Pf growth 48h inconclusive.
For CSc1ncc(Cl)c(C(=O)Nc2ccc(S(=O)(=O)N3CCC(C)CC3)cc2)n1 the results were Sm TGR block 7%.
Fc1cccc(/C=N/N=C/c2cccc(F)c2)c1 was read as Shiga inhibitor 112*, NS1 inh -4%, Sm TGR block -7%, Cycloheximide cs 31*, Pf growth 96h 9% and Pf growth 48h inconclusive.
Screening COc1ccc(CN(C)C(=O)c2ccc(NS(=O)(=O)c3ccc(C)c([N+](=O)[O-])c3)cc2)c(OC)c1OC returned Sm TGR block 4%, Pf growth 96h inconclusive and Pf growth 48h inconclusive.
For [O-][n+]1ccccc1SCc1ccccc1 the results were Sm TGR block -2%, Pf growth 96h 58% and Pf growth 48h inconclusive.
O=C(c1ccccc1-c1nc2ccccc2[nH]1)N1CCCCC1 was read as Shiga inhibitor 2, NS1 inh -5%, Sm TGR block -1%, Cycloheximide cs 1, Pf growth 96h 246% and Pf growth 48h -4%.
C(=N\N=C\c1ccccc1)/c1ccccc1 was read as Shiga inhibitor 132*, NS1 inh 8%, Sm TGR block -1%, Cycloheximide cs 55*, Pf growth 96h -24% and Pf growth 48h inactive.
Screening Clc1nc(N2CCOCC2)ncc1Br returned Shiga inhibitor 5, NS1 inh -1%, Sm TGR block -6%, Cycloheximide cs 2, Pf growth 96h 1.9µM* and Pf growth 48h 2.6µM*.
COCCCNC(=O)Cn1c(=O)n(-c2cccc(C)c2)c(=O)c2c3c(sc21)CN(C(C)=O)CC3 was read as Sm TGR block 0%.
For Nc1c(Cl)ncnc1N/N=C/c1ccc(O)cc1 the results were Shiga inhibitor 47*, NS1 inh -6%, Sm TGR block inconclusive, Cycloheximide cs 26*, Pf growth 96h 74% and Pf growth 48h 72%.
Screening Cc1cc(-c2onc(C)c2C(=O)N/N=C/c2ccccc2)no1 returned Shiga inhibitor -9, NS1 inh -4%, Sm TGR block 0%, Cycloheximide cs 5, Pf growth 96h 44% and Pf growth 48h -6%.
Cc1cc(C)c(S(=O)(=O)c2ccccc2)c(OC(=O)c2ccc(Cl)cc2Cl)n1 was read as Shiga inhibitor -11, NS1 inh 0%, Sm TGR block 23%, Cycloheximide cs 3 and Pf growth 96h inconclusive.
`COc1ccc2c(c1)c1c(c(=O)n(-c3ccc(F)c(Cl)c3)c(=O)n1CC(=O)N1CCCC1)n2C` gave Sm TGR block 3%.
For O=C1CCCC2=C1C(c1ccc(Cl)cc1)C1C(=O)c3ccccc3C1=N2 (stereo not given) the results were Shiga inhibitor -10, NS1 inh inconclusive, Sm TGR block -28%, Cycloheximide cs 0, Pf growth 96h inconclusive and Pf growth 48h inconclusive.
Screening COc1ccccc1-c1cc(C(=O)N/N=C/c2cccs2)c2ccccc2n1 returned Shiga inhibitor 19, NS1 inh 16%, Sm TGR block -5%, Cycloheximide cs 0 and Pf growth 96h 4.1µM*.
For COc1cc(/C=C2\NC(=S)N(C)C2=O)ccc1O the results were Shiga inhibitor 35, NS1 inh 9%, Sm TGR block -18%, Cycloheximide cs 11, Pf growth 96h -14% and Pf growth 48h -8%.
`Cn1c(=O)c2sccc2n2c(CCCC(=O)NCCc3ccccc3)nnc12` gave Shiga inhibitor -14, NS1 inh -1%, Sm TGR block 0%, Cycloheximide cs 9, Pf growth 96h inconclusive and Pf growth 48h inconclusive.
Screening COc1ccc(CNc2oc(COc3ccccc3)nc2C#N)cc1 returned Shiga inhibitor 40*, NS1 inh -69%, Sm TGR block -21%, Cycloheximide cs 20*, Pf growth 96h inconclusive and Pf growth 48h -2%.
For Cc1ccc(N2C(=O)CCSC23C(=O)N(Cc2ccccc2)c2ccccc23)cc1 (stereo not given) the results were Sm TGR block 1%.
Screening NNC(=O)c1cc(Br)cs1 returned Shiga inhibitor 33*, NS1 inh 3%, Sm TGR block 1%, Cycloheximide cs 26, Pf growth 96h 32% and Pf growth 48h 19%.
